Results published in PubChem BioAssay (NCATS).
Values joined by “and” are separate entries in the source; they are usually repeats but may differ in a detail not shown here. Identical values can stand only once. Inconclusive results are not listed. Where a call stands in place of a potency, no number is given. Unmarked numbers belong to inactive results. Active and inactive are the calls of the source. Unless noted, the call rests on the fitted dose curve; in most records, active means well fitted curve in the direction sought with a large enough effect; inconclusive means small, poorly fitted or top-dose-only effect, or another doubt; inactive means no such curve, though single readings can be large; an effect the other way counts as inactive or inconclusive.

Experiments:
[1] = Primary qHTS for inhibitors of La Crosse Virus (LACV) - induced cell death in SH-SY5Y cells (AID 1508616);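 further: top concentration of the series differs between compounds; higher means more rescue of cells from virus-induced death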
Summary of the method: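 Cytopathicity rescue screen: compounds pinned onto SH-SY5Y cells, which are then infected with LACV (MOI 0.01) and held 6 days at 37C. Percent activity is scaled between infected DMSO control and uninfected DMSO control.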

[2] = molecular target: Calcium and integrin-binding protein 1 (Homo sapiens) (UniProt Q99828); experiment: Validation qHTS for Identification of Calcium Integrin Binding protein 1 (CIB1) Competitor (AID 1508618)
Calcium and integrin-binding protein 1 (Homo sapiens), sequence (Q99828 whole entry, looked up): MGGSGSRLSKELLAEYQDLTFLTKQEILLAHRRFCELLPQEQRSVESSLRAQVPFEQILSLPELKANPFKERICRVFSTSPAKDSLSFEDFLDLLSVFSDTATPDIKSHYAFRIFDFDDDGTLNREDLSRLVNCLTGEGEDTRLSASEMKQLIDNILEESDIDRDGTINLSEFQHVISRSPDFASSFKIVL
Summary of the method: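 Fluorescence polarization with 1 uM CIB1-GST and 100 nM FITC-alphaIIb peptide in HEPES pH 7.4, NaCl, 5 mM CaCl2, Tween20. Compounds at up to 114 uM final, preincubated with protein 15 min; read after 15 min more at RT.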

[3] = molecular target: Calcium and integrin-binding protein 1 (Homo sapiens) (UniProt Q99828); experiment: Primary qHTS for Identification of Calcium Integrin Binding Protein 1 (CIB1) Competitor (AID 1508620);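 further: GST tagged CIB1 binding a fluorescein labelled alphaIIb integrin peptide tracer; top concentration of the series differs between compounds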
Summary of the method: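 CIB1-GST (1 uM final) and compound incubated 15 min at room temperature before adding FITC-alphaIIb peptide tracer (100 nM final). Competition for binding read by fluorescence polarization (ex 480, em 540) after another 15 min at room temperature.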

[4] = Primary qHTS for small molecule stabilizers of the endoplasmic reticulum resident proteome: Secreted ER Calcium Modulated Protein (SERCaMP) assay (AID 1508630)
Summary of the method: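 The SH-SY5Y reporter protocol was run at 3 concentrations up to 38.3 uM (primary) or 11 concentrations (follow-up): 16 h compound, 100 nM thapsigargin for 4 h, then extracellular luciferase luminescence.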

[5] = molecular target: Cytochrome P450 2D6 (Homo sapiens) (UniProt P10635); experiment: Cytochrome P450 family 2 subfamily D member 6 (CYP2D6) small molecule antagonists: luciferase biochemical (cell-free) qHTS assay (AID 1645840; active means well fitted curve in the direction sought with a large enough effect in the repeat runs; an effect the other way counts as inactive or inconclusive; further: nearly all actives have a fitted effect of over 55% in size; further: potency means the concentration at half of the fitted maximal effect)
Cytochrome P450 2D6 (Homo sapiens), sequence (P10635 whole entry, looked up): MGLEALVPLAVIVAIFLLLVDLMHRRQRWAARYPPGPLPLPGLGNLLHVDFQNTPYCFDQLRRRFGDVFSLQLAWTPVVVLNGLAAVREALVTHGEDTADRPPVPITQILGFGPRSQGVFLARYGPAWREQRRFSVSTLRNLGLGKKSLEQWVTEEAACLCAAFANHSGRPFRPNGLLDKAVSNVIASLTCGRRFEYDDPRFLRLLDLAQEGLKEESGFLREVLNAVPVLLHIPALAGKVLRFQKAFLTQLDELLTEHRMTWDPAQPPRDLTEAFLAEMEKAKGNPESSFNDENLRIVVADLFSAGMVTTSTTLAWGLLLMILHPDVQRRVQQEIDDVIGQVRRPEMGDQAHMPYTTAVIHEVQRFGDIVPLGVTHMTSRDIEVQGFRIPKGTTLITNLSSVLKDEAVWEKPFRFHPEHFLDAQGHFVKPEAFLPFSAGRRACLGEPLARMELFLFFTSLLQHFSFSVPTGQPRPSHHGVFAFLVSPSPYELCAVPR
Summary of the method: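 P450-Glo CYP2D6 system: proluciferin substrate converted by enzyme to luciferin, read by luminescence proportional to activity. Enzyme-substrate mix with compound 10 min at room temperature, then NADPH regeneration 1 h before detection reagent.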

[6] = molecular target: Cytochrome P450 2C9 (Homo sapiens) (UniProt P11712); experiment: Cytochrome P450 family 2 subfamily C member 9 (CYP2C9) small molecule antagonists: luciferase biochemical (cell-free) qHTS assay (AID 1645842; active means well fitted curve in the direction sought with a large enough effect in the repeat runs; an effect the other way counts as inactive or inconclusive; further: nearly all actives have a fitted effect of over 55% in size; further: potency means the concentration at half of the fitted maximal effect)
Cytochrome P450 2C9 (Homo sapiens), sequence (P11712 whole entry, looked up): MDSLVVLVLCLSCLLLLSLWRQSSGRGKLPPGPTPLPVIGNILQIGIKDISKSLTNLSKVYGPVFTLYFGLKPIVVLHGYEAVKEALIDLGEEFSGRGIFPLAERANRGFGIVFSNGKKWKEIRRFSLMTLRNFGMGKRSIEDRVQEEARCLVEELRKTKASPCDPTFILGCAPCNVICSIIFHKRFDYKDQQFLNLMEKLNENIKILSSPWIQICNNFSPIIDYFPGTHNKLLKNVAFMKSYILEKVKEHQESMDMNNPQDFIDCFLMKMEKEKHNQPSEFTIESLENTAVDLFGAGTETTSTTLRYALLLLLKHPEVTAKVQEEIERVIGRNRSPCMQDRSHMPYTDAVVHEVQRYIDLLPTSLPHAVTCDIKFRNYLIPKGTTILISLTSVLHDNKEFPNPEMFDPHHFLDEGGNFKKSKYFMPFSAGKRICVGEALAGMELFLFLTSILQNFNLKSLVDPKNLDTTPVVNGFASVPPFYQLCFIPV
Summary of the method: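 P450-Glo CYP2C9 system: proluciferin substrate with enzyme in mix containing 0.4% BSA, 10 min at room temperature, then NADPH regeneration solution added and incubated 1 h at 37C. Detection reagent stopped reaction; luminescence read after 20 min as RLU.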

Papain (Carica papaya) = Papain (Carica papaya) (UniProt P00784); experiment: Primary qHTS assay for inhibitors of the protease papain (AID 1645873);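 further: papain turnover of Z-FR-AMC read as the AMC fluorescence gain over 10 min; series mostly up to about 50 µM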
Papain (Carica papaya), sequence (P00784 whole entry, looked up, the tested form may be a part): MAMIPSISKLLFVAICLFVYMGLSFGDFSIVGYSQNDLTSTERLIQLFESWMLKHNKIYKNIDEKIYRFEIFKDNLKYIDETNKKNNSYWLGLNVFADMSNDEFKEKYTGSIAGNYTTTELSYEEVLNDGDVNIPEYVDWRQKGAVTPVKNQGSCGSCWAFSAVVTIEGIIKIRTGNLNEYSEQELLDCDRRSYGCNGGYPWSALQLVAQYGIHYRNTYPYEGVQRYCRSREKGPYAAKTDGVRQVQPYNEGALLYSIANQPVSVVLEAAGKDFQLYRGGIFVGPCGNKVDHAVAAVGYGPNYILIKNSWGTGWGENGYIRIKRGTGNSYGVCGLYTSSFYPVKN

[7] = Primary qHTS for inhibitors of nuclear receptor binding SET domain protein 2 (NSD2) in an isogenic RCH-ACV NSD2 p.E1099K mutant (9B) (AID 1645876); further: nearly all actives have a fitted effect of over 70% in size; further: potency means the concentration at half of the fitted maximal effect
[8] = A High-Content qHTS Against Drug Library for the Identification of Small Molecules that Inhibit DYT1 Early Onset Primary Dystonia-Associated Cell Pathology (AID 1645839; calls by dose curve; further: series mostly up to about 46 µM)
Summary of the method: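 High-content imaging quantified EGFP-TorsinA mislocalization in HEK293-derived cells inducibly expressing DYT1 mutant torsinA, after 48 h exposure to compound given together with tetracycline induction. Cell count served as a toxicity channel alongside %pathology.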

[9] = Primary qHTS for inhibitors of nuclear receptor binding SET domain protein 2 (NSD2) in an RCH-ACV wild type WT cells (2C) (AID 1645877); further: nearly all actives have a fitted effect of over 70% in size
[10] = molecular target: Rap guanine nucleotide exchange factor 3 (Homo sapiens) (UniProt O95398); experiment: Confirmatory qHTS for agonist of cAMP-regulated guanine nucleotide exchange factor 3 (EPAC1) (AID 1645881);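 further: EPAC1 catalysed release of BODIPY-GDP from Rap1B seen as fluorescence loss; nearly all actives have a fitted effect of over 75% in size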
Rap guanine nucleotide exchange factor 3 (Homo sapiens), sequence (O95398 whole entry, looked up): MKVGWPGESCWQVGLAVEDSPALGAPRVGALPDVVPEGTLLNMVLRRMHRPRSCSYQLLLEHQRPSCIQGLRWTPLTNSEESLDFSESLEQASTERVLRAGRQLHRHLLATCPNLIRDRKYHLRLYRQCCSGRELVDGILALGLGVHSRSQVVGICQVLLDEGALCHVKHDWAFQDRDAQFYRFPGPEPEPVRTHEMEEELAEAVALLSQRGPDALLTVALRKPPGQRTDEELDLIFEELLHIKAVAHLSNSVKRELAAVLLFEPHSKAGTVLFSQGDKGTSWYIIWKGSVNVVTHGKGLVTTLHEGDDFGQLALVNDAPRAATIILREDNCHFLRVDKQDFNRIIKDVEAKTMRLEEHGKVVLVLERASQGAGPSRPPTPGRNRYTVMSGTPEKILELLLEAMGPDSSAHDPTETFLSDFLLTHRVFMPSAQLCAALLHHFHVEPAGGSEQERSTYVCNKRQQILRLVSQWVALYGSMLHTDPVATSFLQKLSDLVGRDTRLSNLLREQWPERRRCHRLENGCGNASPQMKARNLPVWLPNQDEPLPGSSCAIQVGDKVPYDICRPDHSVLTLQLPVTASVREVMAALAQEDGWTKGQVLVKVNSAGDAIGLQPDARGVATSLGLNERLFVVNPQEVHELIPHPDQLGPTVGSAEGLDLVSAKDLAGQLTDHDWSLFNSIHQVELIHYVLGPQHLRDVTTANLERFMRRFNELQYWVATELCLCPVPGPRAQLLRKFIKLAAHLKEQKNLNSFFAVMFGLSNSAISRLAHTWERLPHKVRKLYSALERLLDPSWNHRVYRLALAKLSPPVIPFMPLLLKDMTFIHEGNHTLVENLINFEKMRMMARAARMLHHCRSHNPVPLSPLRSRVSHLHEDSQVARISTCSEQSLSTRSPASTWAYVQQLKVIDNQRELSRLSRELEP

[11] = molecular target: Rap guanine nucleotide exchange factor 4 (Homo sapiens) (UniProt Q8WZA2); experiment: Confirmatory qHTS for agonist of cAMP-regulated guanine nucleotide exchange factor 4 (EPAC2) (AID 1645884);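 further: nucleotide exchange releases bodipy-GDP from Rap1 and this lowers its fluorescence; nearly all actives have a fitted effect of over 65% in size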
Rap guanine nucleotide exchange factor 4 (Homo sapiens), sequence (Q8WZA2 whole entry, looked up): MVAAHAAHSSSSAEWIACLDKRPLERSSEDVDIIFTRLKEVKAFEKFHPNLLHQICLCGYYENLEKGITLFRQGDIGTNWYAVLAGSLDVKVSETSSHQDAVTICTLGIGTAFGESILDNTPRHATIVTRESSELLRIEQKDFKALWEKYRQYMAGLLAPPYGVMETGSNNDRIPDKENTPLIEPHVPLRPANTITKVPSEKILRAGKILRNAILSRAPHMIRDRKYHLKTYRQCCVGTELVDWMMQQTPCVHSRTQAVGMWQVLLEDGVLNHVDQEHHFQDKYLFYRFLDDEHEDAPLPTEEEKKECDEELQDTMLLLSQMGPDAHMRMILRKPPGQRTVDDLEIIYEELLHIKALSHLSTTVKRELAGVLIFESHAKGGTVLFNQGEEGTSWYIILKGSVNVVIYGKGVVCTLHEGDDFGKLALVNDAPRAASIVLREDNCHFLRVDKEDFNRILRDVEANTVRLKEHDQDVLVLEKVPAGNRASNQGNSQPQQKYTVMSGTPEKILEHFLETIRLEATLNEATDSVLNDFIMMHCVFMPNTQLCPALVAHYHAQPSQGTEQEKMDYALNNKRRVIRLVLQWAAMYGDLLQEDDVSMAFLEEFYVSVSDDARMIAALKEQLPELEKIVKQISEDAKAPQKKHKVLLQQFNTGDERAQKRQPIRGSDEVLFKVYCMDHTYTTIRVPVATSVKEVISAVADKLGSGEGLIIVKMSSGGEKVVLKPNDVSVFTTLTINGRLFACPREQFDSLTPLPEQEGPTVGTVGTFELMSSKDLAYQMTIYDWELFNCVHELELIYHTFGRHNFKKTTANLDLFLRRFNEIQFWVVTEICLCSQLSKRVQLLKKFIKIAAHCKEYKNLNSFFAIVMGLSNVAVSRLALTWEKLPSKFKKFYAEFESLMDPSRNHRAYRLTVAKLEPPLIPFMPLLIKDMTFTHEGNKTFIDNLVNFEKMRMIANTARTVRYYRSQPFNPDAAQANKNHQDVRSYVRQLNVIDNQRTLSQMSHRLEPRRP

[12] = molecular target: Rap guanine nucleotide exchange factor 4 (Homo sapiens) (UniProt Q8WZA2); experiment: Confirmatory qHTS for antagonist of cAMP-regulated guanine nucleotide exchange factor 4 (EPAC2) (AID 1645885); further: nearly all actives have a fitted effect of over 25% in size
[13] = molecular target: Rap guanine nucleotide exchange factor 3 (Homo sapiens) (UniProt O95398); experiment: Counterscreen qHTS for antagonist of cAMP-regulated guanine nucleotide exchange factor 3 (EPAC1) (AID 1645888);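 further: fluorescence loss as bound BODIPY-GDP is released from Rap1B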
Summary of the method: (§1)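 Rap1B-BODIPY-GDP 250 nM + GDP 50 uM; cpds 7-pt, final 9.74 nM–152 uM (activator mode) or from 7.32 nM upwards (inhibitor mode); RT; FI 480/540 nm at 5 and 30 min, then ± cAMP, reread.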

[14] = molecular target: Rap guanine nucleotide exchange factor 3 (Homo sapiens) (UniProt O95398); experiment: Counterscreen qHTS for agonist of cAMP-regulated guanine nucleotide exchange factor 3 (EPAC1) (AID 1645889); further: nearly all actives have a fitted effect of over 40% in size
Summary of the method: as §1

Row | Structure (SMILES) | Potency [1] | outcome [2] | Potency [3] | Potency [4] | Potency [5] | Potency [6] | Potency (Papain (Carica papaya)) | Potency [7] | Potency [8] | Potency [9] | Potency [10] | Potency [11] | Potency [12] | outcome [13] | outcome [14]
1 | CCCCCCCC/C=C\CCCCCCCC(=O)NCc1ccc(O)c(OC)c1 | inactive | inactive | inactive | inactive | inactive | 1.1 µM (active) and 1.69 µM (active) | inactive | 2.66 µM (active) | – | – | – | – | – | – | –
2 | CC(=O)[C@@]1(O)CC[C@H]2[C@@H]3CCC4=CC(=O)CC[C@]4(C)[C@H]3CC[C@@]21C | inactive | inactive | inactive | inactive | – | – | inactive | inactive | inactive | inactive | – | – | – | – | –
3 | Cc1ccc(S(=O)(=O)NC(=O)NN2CCCCCC2)cc1 | inactive | inactive | inactive | inactive | – | – | inactive | inactive | inactive | inactive | – | – | – | – | –
4 | OCCN1CCN(CC/C=C2/c3ccccc3Sc3ccc(C(F)(F)F)cc32)CC1 | inactive | inactive | inactive | inactive | 6.92 µM (active) | – | inactive | 15 µM (active) | – | – | inactive | inactive | inactive | inactive | inactive
5 | NS(=O)(=O)c1cc2c(cc1Cl)NC(C1CC3C=CC1C3)NS2(=O)=O (centres undefined) | inactive | inactive | inactive | inactive | – | – | inactive | inactive | inactive | – | – | – | – | – | –
6 | COCCc1ccc(OCC(O)CNC(C)C)cc1 (centres undefined) | inactive | inactive | inactive | inactive | – | – | inactive | inactive | inactive | – | – | – | – | – | –
7 | CN(C(=O)CCCOc1ccc2[nH]c(=O)ccc2c1)C1CCCCC1 | inactive | inactive | inactive | inactive | inactive | 13.8 µM (active) | inactive | – | inactive | inactive | – | – | – | – | –
8 | CCn1cc(C(=O)O)c(=O)c2cc3c(cc21)OCO3 | inactive | inactive | inactive | inactive | inactive | inactive | – | inactive | inactive | inactive | – | – | – | – | –
9 | CN(C)CCOC(=O)COc1ccc(Cl)cc1 | inactive | inactive | inactive | inactive | – | inactive | inactive | inactive | inactive | inactive | – | – | – | – | –
10 | CC1=NS(=O)(=O)c2cc(Cl)ccc2N1 | inactive | inactive | inactive | inactive | inactive | inactive | inactive | inactive | inactive | inactive | – | – | – | – | –
11 | FC(F)(F)c1ccccc1-n1ccnc1 | inactive | inactive | inactive | inactive | 3.47 µM (active) | 13.8 µM (active) | – | inactive | inactive | inactive | – | – | – | – | –
12 | CC(C)(Oc1ccc(CCNC(=O)c2ccc(Cl)cc2)cc1)C(=O)O | inactive | inactive | inactive | inactive | inactive | – | inactive | inactive | inactive | – | – | – | – | – | –
